# Screens: PubChem BioAssay, National Center for Advancing Translational Sciences (NCATS)
# Most compounds without a hit are left out; they make up all but 19% or so of the library.
# TDP1 cell CPT: qHTS for Inhibitors of human tyrosyl-DNA phosphodiesterase 1 (TDP1): qHTS in cells in presence of CPT. 420,000 compounds, 12% hits. AID 686979, 2013. chicken DT40 Tdp1-/-;hTDP1 cells + 20 nM CPT, ATP luminescence, 48 h. Potency, µM (series often up to 46.2 µM), for the others: top-dose activity change, negative = growth inhibition, most hits filed as inhibitors; also: potency is read from the fitted curve at half-maximal effect; % is scaled to controls: 0 for no effect and ±100 for the full control effect; nearly all actives have a fitted effect of over 55% in size
#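 Chicken DT40 Tdp1-/- cells stably complemented with human TDP1 were seeded at 400 cells/well in medium containing 20 nM camptothecin, exposed to pin-transferred compounds, and grown at 37 °C for at least 48 hr. Viability was read as ATP luminescence.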
# HepG2 tox: qHTS for Inhibitors of TGF-b: Cytotox Counterscreen. HepG2 CAGA-GFP viability, ATP luminescence, 18 h. Potency, µM (series often up to 46.1 µM), inactives show at the top dose activity change, negative = cytotoxicity, hits mostly cytotoxic. 410,000 compounds, 0.76% hits. AID 588856, 2011; also: potency is read from the fitted curve at half-maximal effect
#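 HepG2 CAGA-GFP cells (1000/well, DMEM with 1% FBS) received compound, then TGF-beta at 500 pg/mL final, and were incubated 18 hours at 37 degrees C. Viability was read by CellTiter-Glo luminescence. Media-only wells were set as complete cell-killing and DMSO as no toxicity.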
# IL1B secr inh: qHTS for Inhibitors of Inflammasome Signaling: IL-1-beta AlphaLISA Primary Screen. activity change, % at 57.5 µM. THP-1 LPS/ATP IL-1B secretion, AlphaLISA, 16 h; stronger effect = lower value. 360,000 compounds, 4.7% hits; in the data active = activity change below about -50%; inconclusive = mostly about -30% to -49%; also: % is scaled to controls: 0 for no effect and ±100 for the full control effect
#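 Secreted IL-1B measured by AlphaLISA bead assay after 16 h compound exposure of THP-1 cells; compounds (final up to 57.5 uM) added 1 h before LPS (250 ng/mL) and ATP (1.25 mM) stimulation; lower signal means less secretion.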
# TDP1 cell noCPT: qHTS for Inhibitors of human tyrosyl-DNA phosphodiesterase 1 (TDP1): qHTS in cells in absence of CPT; DT40 Tdp1-/- hTDP1 cells, no CPT, ATP luminescence, 48 h; Potency, µM (highest dose often 46.2 µM), for inactives: top-dose activity change, negative = growth inhibition, actives largely listed as inhibitors; 420,000 compounds, 15% hits; also: potency is read from the fitted curve at half-maximal effect; % is scaled to controls: 0 for no effect and ±100 for the full control effect; nearly all actives have a fitted effect of over 55% in size
#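 Cells were dispensed at 400 per well, compounds added by pin tool, plates incubated ≥48 hr at 37 °C, then CellTiter-Glo added for 30 min at room temperature before luminescence reading. Line: DT40 Tdp1-/- complemented with hTDP1; camptothecin omitted.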
# ASM inhibitor: Inhibitors of Secretory Acid Sphingomyelinase (S-ASM): qHTS. Potency, µM (titrated, usually from 57.5 µM), inactives show top-dose activity change, negative = inhibition, usual class: inhibitors. 340,000 compounds, 0.006% hits. Sphingomyelin phosphodiesterase (Homo sapiens), P17405. placental ASM, HMU-PC fluorogenic substrate, 60 min. AID 504937, 2011; also: potency is read from the fitted curve at half-maximal effect
# Target sequence (P17405 47-631 limits assumed): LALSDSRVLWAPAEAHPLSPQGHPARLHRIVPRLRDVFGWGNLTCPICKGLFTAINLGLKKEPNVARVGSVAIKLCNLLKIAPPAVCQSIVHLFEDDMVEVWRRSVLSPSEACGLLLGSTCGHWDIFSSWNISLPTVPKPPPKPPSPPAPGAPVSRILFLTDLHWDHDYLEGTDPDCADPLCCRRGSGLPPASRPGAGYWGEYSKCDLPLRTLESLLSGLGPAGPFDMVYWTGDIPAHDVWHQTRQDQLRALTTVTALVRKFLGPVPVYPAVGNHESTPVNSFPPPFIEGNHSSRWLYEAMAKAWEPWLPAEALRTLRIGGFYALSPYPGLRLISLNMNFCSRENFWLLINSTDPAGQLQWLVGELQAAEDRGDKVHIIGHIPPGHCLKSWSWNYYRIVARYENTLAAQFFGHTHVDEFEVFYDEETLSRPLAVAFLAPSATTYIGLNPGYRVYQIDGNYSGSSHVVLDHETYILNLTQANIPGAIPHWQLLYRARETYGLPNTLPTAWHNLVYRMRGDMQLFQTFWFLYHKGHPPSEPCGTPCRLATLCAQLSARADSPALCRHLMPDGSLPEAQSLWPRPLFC
#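 Fluorescence read-out (Ex 386 nm, Em 447 nm) after stopping the reaction at pH 10. Enzyme: ASM from human placenta; substrate HMU-PC0, 9 uM final; 60 min, 37 °C. Compound preincubation 10 min, ambient temperature.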
# TGFb SMAD3 inh: qHTS for Inhibitors of TGF-b; HepG2 CAGA-GFP TGF-b/SMAD3 reporter, GFP fluorescence, 18 h; TGF-beta stimulated, 500 pg/mL final; Potency, µM (titrated, usually from 46.1 µM), inactives show at the highest dose activity, negative = inhibition, hits mostly inhibitors; 410,000 compounds, 1.2% hits; also: potency is read from the fitted curve at half-maximal effect; % is scaled to controls: 0 for no effect and ±100 for the full control effect; nearly all actives have a fitted effect of over 65% in size
#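 Using HEPG2 CAGA-GFP reporter cells at 1000 cells/well, we pinned test compounds, stimulated with recombinant TGF-beta (500 pg/mL final) and measured total well GFP after 18 h.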
# Active calls of the source: *; i = inactive; ? = inconclusive; . = not tested or not shown; [ ] = remark or other dose. Unless noted, calls follow the shape of the dose curve; as a rule, active = well fitted curve in the direction sought with a large enough effect; inconclusive = small, poorly fitted or top-dose-only effect, or another doubt; inactive = no such curve, though single readings can be large; an effect the other way counts as inactive or inconclusive.
SMILES,TDP1 cell CPT,HepG2 tox,IL1B secr inh,TDP1 cell noCPT,ASM inhibitor,TGFb SMAD3 inh
CCc1cccc(CC)c1NC(=O)CSc1nnc(CCC(=O)O)c(=O)[nH]1,3%,-10%,-12,-19%,-2%,-30%
CCOC(=O)/C(C#N)=C\c1cccnc1,6%,-23%,17,0%,3%,14%
CC[n+]1c2ccccc2cc2ccccc21,-4%,-6%,.,-16%,.,18%
COc1cccc(/C=N/NC(=O)CCn2c3ccccc3c3ccccc32)c1,?,2%,0,-5%,-9%,-6%
COc1ccccc1C(=O)N[C@@H]1c2ccccc2C2(CCN(Cc3ccc4c(c3)OCO4)CC2)[C@H]1O,-5%[9.04 µM],.,.,?,.,.
CN(CCCNC(=O)c1cccn2c(=O)c3ccccc3nc12)Cc1ccccc1,22µM*,-30%,?,?,194%,11µM*
Cc1ccc(C(=O)N(Cc2cc3cccc(C)c3nc2N2CCC(O)CC2)C2CC2)cc1,-1%[9.04 µM],.,.,13µM*,.,.
CN(C)CCCNc1c2ccccc2nc2ccccc12,2.9µM*,9%,-103*,2.6µM*,i,?
CN(CC(=O)Nc1ccc(Cl)c(C(F)(F)F)c1)C(=O)c1cn2ccccc2n1,13µM*,-1%,-8,10µM*,-3%,?
CC(C)Cn1c(N)c(C(=O)COC(=O)c2cc(-c3ccccc3)nc3ccccc23)c(=O)n(C)c1=O,21µM*,0%,9,16µM*,-8%,1%
CC(C)CNc1nc(N)c([N+](=O)[O-])c(N2CCCCCC2)n1,?,-142%,-13,16µM*,-13%,?
O=C(NC1CCCCC1)C(c1ccc(F)cc1)N(Cc1cccs1)C(=O)CN1C(=O)c2ccccc2S1(=O)=O (stereo unspecified),16µM*,-1%,40,16µM*,-5%,-25%
C[C@@]12C(=O)N(Cc3ccccc3)CC(=O)N1[C@H](/C=C/c1ccccc1)[C@@H]1C(=O)N(c3ccccc3)C(=O)[C@@H]12,-26%,-7%,13,-22%,-2%,-1%
CN(C)S(=O)(=O)c1cccc(C(=O)Nc2cc(Cl)cc(Cl)c2)c1,?,-35%,?,18µM*,-20%,?
Cc1ccc(-c2nnn(CC(=O)N(c3cccc(F)c3)C(C(=O)NC3CCCC3)c3ccco3)n2)o1 (stereo unspecified),21µM*,1%,2,16µM*,1%,-9%
COc1ccc(NC(=O)C(CC(=O)O)Cc2ccc(Cl)cc2)cc1 (stereo unspecified),-2%,-4%,69,15%,1%,8%
NC(=O)CSc1nnc(NC(=O)C2CC(=O)N(c3ccc(F)cc3)C2)s1 (stereo unspecified),-2%,-8%,0,21µM*,-2%,-1%
CSc1ccc(/C=N/NC(=O)c2ccc(O)cc2)cc1,26µM*,-60%,-5,?,-4%,2%
C=CC[n+]1c(-c2ccc(OC)c(OC)c2)csc1NNC(=O)Nc1ccccc1,7.3µM*,-38%,-75*,6.5µM*,0%,?
COc1ccc(CNc2ncnc3ccc(-c4cccc(C#N)c4)cc23)c(OC)c1,?,.,.,26µM*,.,.
C=CC[C@H](CC(=O)N(CCO)Cc1ccccc1)C(=O)N[C@@H](COC(=O)[C@H](CC=C)CC(=O)OC(C)(C)C)Cc1c[nH]c2ccccc12,15µM*,-26%,-62*,16µM*,-5%,?
O=C(N/N=C/c1ccccn1)c1cc(-c2cccc3ccccc23)n[nH]1,?,-43%,0,-27%,-11%,-15%
COc1ccc(NC(=O)NCc2ccccn2)cc1,1%,0%,-11,-7%,0%,0%
COc1ccc(Nc2ccc(S(=O)(=O)N3CCCCC3)cc2[N+](=O)[O-])cc1OC,?,5%,0,21µM*,-23%,?
COc1ccc(CC(=O)NCc2nc3cccnc3n2Cc2ccc(C)cc2)cc1,-21%,3%,.,1%,.,-2%
SMILES,TDP1 cell CPT,HepG2 tox,IL1B secr inh,TDP1 cell noCPT,ASM inhibitor,TGFb SMAD3 inh
CCOc1cc(C=NN2CCCCCC2)ccc1O,-2%,-23%,-17,?,-1%,36%
Cc1cc(C)cc(NC(=O)CSc2nccn2-c2ccccc2)c1,?,-9%,.,23µM*,.,0%
CCOC(=O)C(=CNc1cc(C)ccc1-n1cccc1)C(=O)OCC,18µM*,-34%,.,16µM*,1%,-24%
CC(=O)NS(=O)(=O)c1ccc(N=c2ssc3c2-c2cc(C)c(C)cc2NC3(C)C)cc1,-20%,-33%,?,?,-8%,-22%
O=C(c1cnn2c(C(F)(F)F)cc(-c3cccs3)nc12)N1CCN(C(c2ccccc2)c2ccccc2)CC1,9.2µM*,4%,-29,13µM*,28%,20%
COc1ccc(N2CCN(C(=O)c3cc4ccccc4o3)CC2)cc1,-23%,1%,-16,-22%,-4%,14%
Cc1ccc(N2CC(C(=O)Nc3nc4ccc(S(C)(=O)=O)cc4s3)CC2=O)cc1 (stereo unspecified),-14%,0%,43,14%,?,0%
COc1cccc(NC(=O)Cn2c(=O)n(-c3ccc(Cl)cc3)c(=O)c3sc4ccccc4c32)c1,?,-24%,.,?,.,0%
CC1=C(C(=O)N(C)C)CC(CC(=O)NC2CC2)C(=O)N1Cc1ccc(C(C)(C)C)cc1 (stereo unspecified),-12%,-1%,20,?,.,34%
COc1ccc(-c2ccc(SCc3ccccn3)nn2)cc1OC,13µM*,1%,-56*,?,5%,19%
CCCCNC(=S)N1CCN(C(c2ccccc2)c2ccccc2)CC1,?,1%,12,?,-6%,8%
COc1cccc(C(=O)Nc2nc3c(s2)CCCC3)c1,?,-29%,.,?,.,?
O=C(Nc1cccs1)Nc1ccc(F)cc1F,23µM*,-33%,-11,15µM*,-2%,-21%
CCN(CC)CCCC(C)Nc1nccc2c(Cl)cccc12 (stereo unspecified),21µM*,-40%,?,?,78%,?
COc1ccc(CN(CC(=O)NCc2ccc(F)cc2)C(=O)c2csnn2)cc1,6%,3%,18,-26%,1%,-1%
COC(=O)c1ccc(CSc2nnnn2-c2ccccc2)o1,-3%,-2%,4,-22%,3%,-1%
